From PubChem BioAssay AID1851 (National Center for Advancing Translational Sciences (NCATS), 2009)
Where “and” joins values, the source holds several entries; their conditions need not be identical. Identical values can stand only once. About 4,000 (25%) of roughly 16,000 compounds were called active. Another 26% or so got no clear call; they are omitted. Calls come from the whole dose curve; as a rule, active = well fitted curve in the direction sought with a large enough effect; inconclusive = small, poorly fitted or top-dose-only effect, or effect the other way; inactive = no such curve, though single readings can be large or run the other way. The list is a sample of the results. More than one record can exist for a structure, and the calls need not agree.
% is set by controls: 0 for no effect and ±100 for the full control effect.

The compounds below were run against Cytochrome P450 2C9 (Homo sapiens) (UniProt P11712) (assay: Cytochrome panel assay with activity outcomes). Settings: recombinant CYP, pro-luciferin dealkylation, luminescence, p450-cyp2c9; series mostly up to 57.1 µM.
Cytochrome P450 2C9 (Homo sapiens), sequence (P11712 whole entry, looked up): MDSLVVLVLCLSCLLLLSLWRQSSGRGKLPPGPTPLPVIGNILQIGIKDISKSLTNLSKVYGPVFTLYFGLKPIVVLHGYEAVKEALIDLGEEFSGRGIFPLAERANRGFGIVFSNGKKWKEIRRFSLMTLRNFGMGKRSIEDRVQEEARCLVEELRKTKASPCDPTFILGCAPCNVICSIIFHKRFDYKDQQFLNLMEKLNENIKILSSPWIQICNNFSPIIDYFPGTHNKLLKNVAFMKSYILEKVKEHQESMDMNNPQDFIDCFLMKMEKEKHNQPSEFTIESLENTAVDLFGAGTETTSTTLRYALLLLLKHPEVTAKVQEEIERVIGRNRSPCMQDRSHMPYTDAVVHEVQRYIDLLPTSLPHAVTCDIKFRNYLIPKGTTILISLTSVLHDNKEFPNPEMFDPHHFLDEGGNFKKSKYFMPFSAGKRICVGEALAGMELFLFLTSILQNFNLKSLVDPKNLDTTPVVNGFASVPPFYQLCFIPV
For CN1CCC(=C2c3ccccc3Sc3ccccc32)CC1, the activity, negative = inhibition was -1.54% [at 25.6 µM] (inactive).
With Nc1nc(NCc2ccccc2)nc(Nc2cccc(F)c2)c1[N+](=O)[O-] the AC50 was “inactive”.
In the case of CCC(O)CNc1nc(-n2nc(C)cc2C)nc2sc3c(c12)CC(C)(C)OC3 (stereo not given), the AC50 is reported as 14.1 µM (active).
Nc1nc(N)c(CCCCc2ccccc2)c(N)n1 was tested, and the activity, negative = inhibition was 5.71% [at 11.4 µM] (inactive).
O=C1[C@H]2[C@H]3[C@H](O)[C@H](O)C/C(=N/OC[C@@H](O)COCc4ccco4)[C@H]3CC[C@@H]2C(=O)N1Cc1ccc2c(c1)OCO2 was tested, and the activity, negative = inhibition was 12.6% [at 11.4 µM] (inactive).
For CN=C(N)/N=C(\N)Nc1cc2ccccc2c2ccccc12, the activity, negative = inhibition was -14.6% [at 11.4 µM] (inactive).
For CSc1nc2n(n1)C(c1cc(Br)ccc1F)C(C(=O)N(C)C)=C(C)N2 (stereo not given), the AC50 was 22.4 µM (active).
With O=C(Cc1ccccc1)N/N=C/c1ccccc1OCc1ccc(Cl)cc1 the AC50 was 7.94 µM (active).
With N#Cc1ccc(CN2CCC3(CC2)CCN(C(=O)c2cc(C(F)(F)F)cc(C(F)(F)F)c2)CC3)cc1 the AC50 was “inactive”.
In the case of O=C(c1cnccn1)N1CCC2(CC1)CN(Cc1nccs1)C2, the AC50 is reported as “inactive”.
In the case of COc1cccc(C(C#N)N2N=C(C)CC2(C)C)c1O (stereo not given), the AC50 is reported as “inactive”.
Cc1ccc(C2C(C(=O)c3sc(C)nc3C)=C(O)C(=O)N2CCN2CCOCC2)o1 (stereo not given) was tested, and the AC50 was “inactive”.
With O=C(Nc1cccc(NC(=O)N2CCN(c3ccccc3)CC2)c1)N1CCN(c2ccccc2)CC1 the AC50 was 7.94 µM (active).
With O=C(O)c1cc(C(=O)C(=O)c2cc(C(=O)O)c(O)c3ccccc23)c2ccccc2c1O the AC50 was 0.316 µM (active).
With COc1cc(/C=C(/C#N)c2nc3ccccc3[nH]2)ccc1OCC(=O)Nc1ccccc1C the AC50 was 3.16 µM (active).
For NCCc1nc(-c2nc(C(=O)O)cs2)cs1, the activity, negative = inhibition was -10.5% [at 11.4 µM] (inactive).
For CCCCCOC(=O)c1c(N)n(CCOC)c2nc3ccccc3nc12, the AC50 was 5.01 µM (active).
O=c1c2ccccc2nc2n1CCC2 was tested, and the AC50 was “inactive”.
In the case of O=C(c1ccc(COc2ccc(F)cc2)o1)n1cccn1, the AC50 is reported as 17.8 µM (active).
With CC(N)=NCCCC[C@H](N)C(=O)O the AC50 was “inactive”.
COCCn1c(=O)cnc2cnc(Nc3ccccc3)nc21 was tested, and the AC50 was “inactive”.
In the case of CO/N=C\[C@@H](C)[C@H](OCc1ccccc1)C(C)C, the activity, negative = inhibition is reported as -6.92% [at 11.4 µM] (inactive).
With CCN(CC)S(=O)(=O)c1ccc(OC)c(NC(=O)c2cc([N+](=O)[O-])ccc2Cl)c1 the AC50 was “inactive”.
In the case of Cc1noc(C)c1C(=O)N1CCC2(CC1)CN(c1ccccc1)C2, the AC50 is reported as “inactive”.
With O=C(Nc1cc(C(=O)Nc2ccc(S(=O)(=O)O)cc2S(=O)(=O)O)cc(C(=O)Nc2ccc(S(=O)(=O)O)cc2S(=O)(=O)O)c1)Nc1cc(C(=O)Nc2ccc(S(=O)(=O)O)cc2S(=O)(=O)O)cc(C(=O)Nc2ccc(S(=O)(=O)O)cc2S(=O)(=O)O)c1 the AC50 was “inactive and 7.94 µM (active)”.
With NC1(C(=O)O)C[C@@H](C(=O)O)[C@H](C(=O)O)C1 the AC50 was “inactive”.
With COc1ccc(NC(=O)CN(C)S(=O)(=O)c2ccc(Cl)cc2)c([N+](=O)[O-])c1 the AC50 was “inactive”.
For CCCn1c(CC)nc([N+](=O)[O-])c1S(=O)(=O)c1ccccc1, the AC50 was “inactive”.
O=C(O)c1c[nH]c2c(ccc3[nH]cc(C(=O)O)c(=O)c32)c1=O was tested, and the activity, negative = inhibition was 12.3% [at 11.4 µM] (inactive).
With O=C(c1ccncc1)N1CCC[C@@]2(CCN(c3ccccc3)C2)C1 the AC50 was “inactive”.
For O=C(COc1ccc(Br)cc1)N1CCC(c2ccccc2)C1 (stereo not given), the AC50 was 14.1 µM (active).
For ON(CCc1ccncc1)Cc1ccccc1, the AC50 was 3.98 µM (active).
COc1cc(NC(=O)c2cc(Cl)ccc2Cl)ccc1-c1cc2ccccc2oc1=O was tested, and the AC50 was 4.47 µM (active).
CCCCCn1c(CN2CCCCC2C)nc2c1c(=O)n(C)c(=O)n2C (stereo not given) was tested, and the AC50 was 15.8 µM (active).
With C[N+](C)(C)CCOC(N)=O the AC50 was “inactive”.
In the case of Cn1cnc2c(NCc3ccccc3)nc(NCCO)nc21, the AC50 is reported as “inactive”.
Cc1ccc(S(=O)(=O)N2CCC(C(=O)O)(c3ccccc3)CC2)cc1 was tested, and the activity, negative = inhibition was -9.94% [at 11.4 µM] (inactive).
For COc1ccccc1CNCC(O)(c1ccc(Cl)cc1)c1ccc(Cl)cc1, the AC50 was 15.8 µM (active).
For COc1ccc(N2CCN(C(=S)Nc3cc(C)cc(C)c3)CC2)cc1, the AC50 was “inactive”.
For O=C(CCCN1CCC(O)(c2ccc(Br)cc2)CC1)c1ccc(F)cc1, the activity, negative = inhibition was 26.6% [at 25.6 µM] (inactive).
With CCC1(C)Cc2c(sc3nnn(CC(=O)Nc4ccc(C)cc4)c(=O)c23)CO1 (stereo not given) the AC50 was 11.2 µM (active).
For CC(=O)N1CCC[C@@]2(CCN(c3ncccn3)C2)C1, the AC50 was “inactive”.
For COc1c2c(nc3ccccc13)O[C@@H]([C@@](C)(O)CO)C2, the AC50 was “inactive”.
In the case of C/C(=N/NC(=O)c1ccc(C)s1)c1cccc(NC(=O)COc2ccc(Cl)cc2C)c1, the AC50 is reported as 1.26 µM (active).
With COc1cccc(-c2nccc(NCc3ccccc3)n2)c1 the activity, negative = inhibition was -19.2% [at 2.29 µM] (inactive).
CN(C(=S)Nc1ccccc1F)C1(c2ccccc2Cl)CCCCC1=O (stereo not given) was tested, and the AC50 was 17.8 µM (active).
In the case of COc1ccc(C[C@@H]2C(=O)N[C@H](C)C(=O)N(C)[C@@H]3Cc4ccc(cc4)Oc4cc(ccc4O)C[C@H](C(=O)N[C@@H](C)C(=O)N[C@H](C)C(=O)N2C)N(C)C3=O)cc1, the activity, negative = inhibition is reported as 3.77% [at 11.4 µM] (inactive).
With COc1ccc(CNc2ccnc(-c3ccc(C(=O)N(C)C)cc3)n2)c(OC)c1 the activity, negative = inhibition was -2.88% [at 2.29 µM] (inactive).
For COc1ccccc1N1CCN(CCCNc2cc(=O)n(C)c(=O)n2C)CC1, the AC50 was “inactive and 12.6 µM (active)”.
In the case of O=C(Cn1c(-c2cscn2)nc2ccccc21)Nc1cc(F)ccc1F, the AC50 is reported as 15.8 µM (active).
For Cc1ccc(CNC(=O)Cc2csc(Nc3nc(=S)[nH]c4ccccc34)n2)cc1, the AC50 was 0.891 µM (active).
In the case of COc1cc2c(CCNC(C)=O)c[nH]c2cc1O, the AC50 is reported as “inactive”.
In the case of O=c1c(-c2ccc(O)cc2)coc2cc(O)ccc12, the AC50 is reported as 6.31 µM (active).
With COC(=O)c1ccccc1Oc1c(F)c(F)nc(N2CCOCC2)c1F the AC50 was 15.8 µM (active).
In the case of CCCNC(=O)OC[C@@H]1O[C@H](CCO/N=C\C[C@H]2C=C[C@H](OC(C)=O)[C@@H](COC(C)=O)O2)C=C[C@@H]1Oc1ccc(OC)cc1, the activity, negative = inhibition is reported as -11.7% [at 11.4 µM] (inactive).
For COc1ccc2[nH]cc(CCNc3cc(-c4cccc(C#N)c4)ncn3)c2c1, the activity, negative = inhibition was -22.1% [at 2.29 µM] (inactive).
COCC(=O)N1CCC2(CC1)CCN(c1ncccn1)CC2 was tested, and the AC50 was “inactive”.
For CCOc1cc2[nH]c(=S)n(CCC(=O)N3CCc4ccccc4C3)c(=O)c2cc1OCC, the AC50 was 17.8 µM (active).
With O=C(NC(Cc1ccccc1)C(=O)O)/C(=C\c1ccco1)NC(=O)c1ccc(Br)cc1 (stereo not given) the AC50 was 15.8 µM (active).
c1ccc(CNc2ccnc(-c3cccnc3)n2)cc1 was tested, and the activity, negative = inhibition was -12.1% [at 2.29 µM] (inactive).
For O=[N+]([O-])c1ccccc1/C=N/n1c(COc2ccccc2)n[nH]c1=S, the AC50 was 3.55 µM (active).
With Cc1ccc(C(=O)NCc2ccc(N3CCN(C(=O)OC(C)(C)C)CC3)cc2)cc1 the AC50 was “inactive”.
For O=C(Cc1ccccc1)N/N=C/c1cc(Br)c(Br)o1, the AC50 was 14.1 µM (active).
Cc1cccc(CNc2ccnc(-c3ccc(C(=O)N(C)C)cc3)n2)c1 was tested, and the activity, negative = inhibition was -11.3% [at 2.29 µM] (inactive).
With CN1CCC[C@@H]1CCO[C@](C)(c1ccccc1)c1ccc(Cl)cc1 the AC50 was “inactive”.
In the case of N#CCCn1c(=O)c(-c2cc(F)cc(F)c2)nc2cnc(N3CCOCC3)nc21, the AC50 is reported as “inactive”.
Cn1c(=O)[nH]c(=O)c2c1nc(CN1CCOCC1)n2CCCO was tested, and the AC50 was “inactive”.
CCc1ccc(CN(C(=O)c2cc3ccccc3oc2=O)C2CCS(=O)(=O)C2)cc1 (stereo not given) was tested, and the AC50 was 8.91 µM (active).
In the case of CCSC(=N)N, the AC50 is reported as “inactive”.
COc1ccc(OC)c2[nH]c(=O)c(CCNS(=O)(=O)c3ccc(Cl)cc3)cc12 was tested, and the AC50 was 2.24 µM (active).
With Fc1cccc(F)c1C(Nc1nncs1)Nc1nncs1 the activity, negative = inhibition was -6.71% [at 11.4 µM] (inactive).
With COC(=O)C1=C(C)[C@@H](O)[C@@H](C)[C@H](c2c(OC)c(OC)c(C)c(OC)c2OC)O1 the activity, negative = inhibition was -3.08% [at 11.4 µM] (inactive).
With CN(C)C(=O)c1ccc(-c2cncnc2NCc2cccnc2)cc1 the activity, negative = inhibition was 8.29% [at 2.29 µM] (inactive).
O=C(O)[C@H](CCc1ccccn1)c1ccccc1 was tested, and the activity, negative = inhibition was -5.61% [at 11.4 µM] (inactive).
For O=c1c(-c2ccc(Cl)cc2)nc2cnc(N3CCNCC3)nc2n1Cc1ccc(F)cc1, the AC50 was 25.1 µM (active).
In the case of COc1ccccc1NC(=O)C(C/C=C(\C)Cl)C(C)=O (stereo not given), the AC50 is reported as “inactive”.
With CN(C)CCN1C(=O)C(O)=C(C(=O)c2cc3ccccc3o2)C1c1cccc(Br)c1 (stereo not given) the AC50 was “inactive”.
With CCOC(=O)c1sc(NC(=O)CSc2nc(C)cc(C)n2)c(C#N)c1C the AC50 was 3.55 µM (active).
With CCOc1cccc2cc(C(N)=O)c(=NCc3ccccc3)oc12 the AC50 was “inactive”.
With c1cncc(-c2cc(-c3cc(-c4cccnc4)n[nH]3)[nH]n2)c1 the activity, negative = inhibition was 8.46% [at 11.4 µM] (inactive).
With COc1cc(OC)c2nc(C)c3c(c2c1)N(c1ccc(O)cc1)CC3 the AC50 was “inactive”.
In the case of C/C=C\C[C@H](C)[C@H](O)[C@H]1C(=O)N[C@@H](CC)C(=O)N(C)CC(=O)N(C)[C@@H](CC(C)C)C(=O)N[C@@H](C(C)C)C(=O)N(C)[C@@H](CC(C)C)C(=O)N[C@@H](C)C(=O)N[C@@H](C)C(=O)N(C)[C@@H](CC(C)C)C(=O)N(C)[C@@H](CC(C)C)C(=O)N(C)[C@@H](C(C)C)C(=O)N1C, the AC50 is reported as “inactive”.
In the case of CC(C)[C@H](NC(=O)OC(C)(C)C)[C@@H](O)CC(=O)OC(C)(C)C, the activity, negative = inhibition is reported as 20.6% [at 11.4 µM] (inactive).
O=C(OCc1nnc(-c2ccccc2)o1)c1ccc2c(c1)OCCO2 was tested, and the AC50 was 7.94 µM (active).
C[n+]1ccccc1/C=N\O was tested, and the activity, negative = inhibition was 2.77% [at 25.6 µM] (inactive).
In the case of CC[C@H](NC(C)C)[C@H](O)c1ccc(O)c(O)c1, the AC50 is reported as “inactive”.
In the case of COCC(=O)N1CCC2(CC1)CCN(c1ccccn1)CC2, the AC50 is reported as “inactive”.
COc1ccc(C(=O)c2ccccc2)c(O)c1 was tested, and the AC50 was “inactive”.
NC1=C(O)C(=O)[C@H](c2c[nH]c3ccc(OCc4ccccc4)cc23)O1 was tested, and the activity, negative = inhibition was -27.4% [at 11.4 µM] (inactive).
CCCC[C@@H]1CN2[C@H](c3ccc(Br)cc3)[C@@H](C)CC[C@H]2C(=O)O1 was tested, and the activity, negative = inhibition was -13.2% [at 11.4 µM] (inactive).
